Consider 8 compounds from PubChem BioAssay (Tox21).

Records with an inconclusive call do not appear. A number with no mark means an inactive call. Calls of active or inactive are those of the source. Unless noted, the call rests on the fitted dose curve; in most records, active means well fitted curve in the direction sought with a large enough effect in the repeat runs; inconclusive means weak or mixed curves; inactive means no such curve, though single readings can be large; an effect the other way counts as inactive or inconclusive.

The nature of assay [1]: qHTS assay to identify small molecule agonists of the vitamin D receptor (VDR) signaling pathway - cell viability counter screen (AID 743224). Further: nearly all actives have a fitted effect of over 50% in size. In outline:
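Cells: VDR-bla, 2,000/well, settled 4 h. Treatment: compounds in DMSO, 16 h, 37C/5% CO2. Readout: CellTiter-Glo luminescence after 30 min RT.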
On the technique in general: Quantitative high-throughput screening tests each substance at several concentrations.

The nature of assay [2]: qHTS assay to identify small molecule antagonists of the vitamin D receptor (VDR) signaling pathway - cell viability counter screen (AID 743225). Further: nearly all actives have a fitted effect of over 50% in size. In outline:
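Cytotoxicity toward the VDR-bla HEK 293T line was scored by ATP-based CellTiter-Glo luminescence, read in the wells already used for the beta-lactamase readout after 16 h compound treatment under 3 nM 1-alpha,25-dihydroxyvitamin D3 stimulation.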

A short description of assay [3]: qHTS assay to identify small molecule agonists of the NFkB signaling pathway (AID 1159509; active means well fitted curve in the direction sought with a large enough effect in the signal ratio in the repeat runs, not every such curve was filed as active; the % refers to the signal ratio). In outline: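 Readout: FRET fluorescence, 405 nm excitation, 460/530 nm emission; beta-lactamase expression disrupts FRET. Cells: ME-180 stably carrying NF-kB-driven bla reporter. Compound exposure 5 hr, 37 C, 5% CO2.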
A short description of assay [4]: qHTS assay to identify small molecule agonists of the NFkB signaling pathway - cell viability counter screen (AID 1159515; calls by dose curve; further: nearly all actives have a fitted effect of over 55% in size). The method in brief: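 Cells are seeded (2,000 NFkB-bla ME-180 per well), rested overnight, and dosed with DMSO-dissolved compounds for 5 hr at 37 C. Viability is then read by CellTiter-Glo luminescence after 30 min at room temperature.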
Assay [5] can be described thus: qHTS assay to identify small molecule agonists of the endoplasmic reticulum stress response signaling pathway (AID 1159516; active means well fitted activation curve with a large enough effect in the signal ratio in the repeat runs, not every such curve was filed as active; the % refers to the signal ratio). In outline:
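Cells are seeded at 1,500 per well and incubated overnight. Compounds in DMSO are added for 5 hr at 37 C, then beta-lactamase FRET substrate for 2 hr at room temperature, and fluorescence at 460 and 530 nm is measured.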

A short description of assay [6]: qHTS assay to identify small molecule agonists of the endoplasmic reticulum stress response signaling pathway - cell viability counter screen (AID 1159517; calls by dose curve;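 further: HeLa cells carrying an ER stress response element beta-lactamase reporter; nearly all actives have a fitted effect of over 50% in size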). In outline:
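Cytotoxicity of test compounds toward ESRE-bla HeLa cells was assessed after 5 hr exposure. The luminescent CellTiter-Glo signal was measured 30 min after reagent addition.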

Assay [7] can be described thus: qHTS assay to identify small molecule antagonists of the retinoid-related orphan receptor gamma (ROR-gamma) signaling pathway - cell viability counter screen (AID 1159520). Further: nearly all actives have a fitted effect of over 50% in size. The method in brief:
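Tet-on ROR gamma CHO cells (1,000/well) were plated 4 hr, given compounds in DMSO for 2 hr at 37 C, then induced with 1 uM final doxycycline for 16 hr. Viability was read as ATP by CellTiter-Glo luminescence after 30 min.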

The target of assay [8] is Nuclear receptor ROR-gamma (Homo sapiens) (UniProt P51449). As to the kind of experiment: qHTS assay to identify small molecule antagonists of the retinoid-related orphan receptor gamma (ROR-gamma) signaling pathway (AID 1159521). In outline: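 Readout: ONE-Glo luciferase luminescence, 30 min at room temperature. System: Tet-on RORγ CHO, RORE-LUC. Sequence: compound 2 h, doxycycline 1 uM final, 16 h at 37 C.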

A short description of assay [9]: qHTS assay to identify small molecule agonists of the AP-1 signaling pathway - cell viability counter screen (AID 1159525; calls by dose curve; further: nearly all actives have a fitted effect of over 55% in size). In outline: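 Each titration point was normalised to DMSO and tetra n-octyl ammonium bromide controls. The read was Cell Titer Glo luminescence after 30 min at RT, following 5 h compound exposure of ME-180 AP-1-bla cells at 37 °C.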
A short description of assay [10]: qHTS assay to identify small molecule agonists of the AP-1 signaling pathway (AID 1159526; calls by dose curve).
The target in assay [11] is Retinoic acid receptor RXR-alpha (Homo sapiens) (UniProt P19793). As to the kind of experiment: qHTS assay to identify small molecule agonists of the RXR signaling pathway (AID 1159527; calls by dose curve; further: nearly all actives have a fitted effect of over 35% in size). In outline:
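Reporter activation is measured as beta-lactamase activity via FRET substrate cleavage (emission 460/530 nm) in HEK 293T cells expressing an RXR-alpha-driven bla construct, following 16 hr compound exposure at 37 C.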

Assay [12] is described as follows: qHTS assay to identify small molecule agonists of the RXR signaling pathway - cell viability counter screen (AID 1159529). Further: nearly all actives have a fitted effect of over 50% in size. In outline:
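Tox21 10K compounds were tested for cytotoxicity against GeneBLAzer RXR-alpha HEK 293T cells grown in 2% charcoal-stripped FBS. Exposure lasted 16 hr at 37 C, 5% CO2; viability read by CellTiter-Glo luminescence.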

A short description of assay [13]: qHTS assay to identify small molecule antagonists of the retinoid acid receptor (RAR) signaling pathway - cell viability counter screen (AID 1159551). Further: nearly all actives have a fitted effect of over 35% in size. The method in brief:
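Cells (C3RL4) are plated, incubated overnight, dosed with compound in DMSO, then given retinol at 1 uM final. After 6 h at 37 C, CellTiter-Glo is added and luminescence read following 30 min at room temperature.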

The nature of assay [14]: qHTS assay to identify small molecule antagonists of the retinoic acid receptor (RAR) signaling pathway (AID 1159552; further: nearly all actives have a fitted effect of over 50% in size). In outline: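 Overnight-plated C3RL4 reporter cells get compound, then retinol to 1 uM final; plates sit 6 hr at 37 C, 5% CO2. A luciferase reagent is added and light output recorded after 30 min at room temperature.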
Assay [15] can be described thus: qHTS assay to identify small molecule antagonists of the estrogen related receptor (ERR) signaling pathway from Tox21 library - cell viability counter screen (AID 1224834). Further: nearly all actives have a fitted effect of over 30% in size. Further: potency means the concentration at half of the fitted maximal effect. The method in brief: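 ERR cells, 2,000/well; 6 h settle at 37 C/5% CO2; pin-tool compound transfer in DMSO; 17.5 h at 37 C; CellTiter-Fluor, 30 min; fluorescence intensity.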
Assay [16] concerns the target Luciferin 4-monooxygenase (Photinus pyralis) (UniProt P08659). As to the kind of experiment: qHTS assay to identify small molecule inhibitors of firefly luciferase (AID 1224835). Further: nearly all actives have a fitted effect of over 25% in size. Further: potency means the concentration at half of the fitted maximal effect. In outline: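 Quantitative HTS format; KM concentrations of both substrates. Purified P. pyralis FLuc activity quantified from luminescence images.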
In assay [17] the target is Nuclear receptor subfamily 1 group I member 3 (Homo sapiens) (UniProt Q14994). As to the kind of experiment: qHTS assay to identify small molecule antagonists of the constitutive androstane receptor (CAR) signaling pathway (AID 1224838).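 Further: HepG2 cells stably expressing hCAR with CYP2B6 luciferase reporter stimulated by CITCO; nearly all actives have a fitted effect of over 40% in size.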 The method in brief:
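Antagonist mode used CITCO at a final 50 nM to activate CAR in human hepatoma HepG2 cells carrying stable hCAR and a 2.2 kb CYP2B6 promoter-luciferase construct. Compounds were tested at 15 concentrations over 24 h, with luminescence as the end point.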

Assay [18] can be described thus: qHTS assay to identify small molecule agonists of the retinoic acid receptor (RAR) signaling pathway (AID 1159553). Particulars: C3RL4 RARE luciferase reporter, agonist, 6 h; activation: at 73.3 µM (top of the series). In outline:
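Seed C3RL4 reporter cells at 1,000 per well and incubate overnight at 37 C. Add compounds in DMSO, incubate 6 hr. Add luciferase reagent, wait 30 min at room temperature, read luminescence.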

The nature of assay [19]: qHTS assay to identify small molecule agonists of the constitutive androstane receptor (CAR) signaling pathway - cell viability counter screen (AID 1224836). Further: nearly all actives have a fitted effect of over 45% in size. In outline: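 Fluorescence from CellTiter-Fluor indicates live cells after 23 h exposure. The human hepatoma line expresses hCAR and a CYP2B6-2.2kb reporter. Incubation medium contains 0.75 uM PK11195 (final).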
The nature of assay [20]: qHTS assay to identify small molecule antagonists of the constitutive androstane receptor (CAR) signaling pathway - cell viability counter screen (AID 1224837). Further: nearly all actives have a fitted effect of over 45% in size. In outline:
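Viability was measured with CellTiter-Fluor in a HepG2 line carrying stably transfected hCAR and a CYP2B6-2.2kb construct. Cells were exposed for 23 hr at 37 C to 15 compound concentrations with 50 nM CITCO as agonist.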

Chain of Retinoic acid receptor RXR-alpha (Homo sapiens) (P19793 whole entry, looked up): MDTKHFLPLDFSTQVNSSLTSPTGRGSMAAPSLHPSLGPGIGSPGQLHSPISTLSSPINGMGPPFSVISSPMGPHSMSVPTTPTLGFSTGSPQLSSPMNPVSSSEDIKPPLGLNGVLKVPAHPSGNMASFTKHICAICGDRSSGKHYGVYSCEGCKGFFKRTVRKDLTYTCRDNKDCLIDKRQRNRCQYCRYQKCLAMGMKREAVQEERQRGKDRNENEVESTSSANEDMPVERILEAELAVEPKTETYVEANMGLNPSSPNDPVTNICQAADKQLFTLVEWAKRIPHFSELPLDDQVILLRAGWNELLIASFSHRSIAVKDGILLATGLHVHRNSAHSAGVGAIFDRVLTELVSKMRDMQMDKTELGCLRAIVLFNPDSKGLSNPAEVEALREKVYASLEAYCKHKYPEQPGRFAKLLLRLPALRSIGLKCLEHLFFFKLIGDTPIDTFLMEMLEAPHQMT
Chain of Nuclear receptor subfamily 1 group I member 3 (Homo sapiens) (Q14994 whole entry, looked up): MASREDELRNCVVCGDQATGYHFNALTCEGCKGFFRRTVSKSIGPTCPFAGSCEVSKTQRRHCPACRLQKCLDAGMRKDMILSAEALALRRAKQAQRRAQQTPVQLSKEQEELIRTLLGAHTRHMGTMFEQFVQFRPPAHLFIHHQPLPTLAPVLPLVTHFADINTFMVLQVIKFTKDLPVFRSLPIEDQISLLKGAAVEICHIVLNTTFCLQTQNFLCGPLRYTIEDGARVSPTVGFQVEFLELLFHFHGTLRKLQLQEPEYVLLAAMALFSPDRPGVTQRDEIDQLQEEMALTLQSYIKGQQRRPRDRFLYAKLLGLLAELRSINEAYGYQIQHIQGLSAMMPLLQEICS
Chain of Luciferin 4-monooxygenase (Photinus pyralis) (P08659 whole entry, looked up): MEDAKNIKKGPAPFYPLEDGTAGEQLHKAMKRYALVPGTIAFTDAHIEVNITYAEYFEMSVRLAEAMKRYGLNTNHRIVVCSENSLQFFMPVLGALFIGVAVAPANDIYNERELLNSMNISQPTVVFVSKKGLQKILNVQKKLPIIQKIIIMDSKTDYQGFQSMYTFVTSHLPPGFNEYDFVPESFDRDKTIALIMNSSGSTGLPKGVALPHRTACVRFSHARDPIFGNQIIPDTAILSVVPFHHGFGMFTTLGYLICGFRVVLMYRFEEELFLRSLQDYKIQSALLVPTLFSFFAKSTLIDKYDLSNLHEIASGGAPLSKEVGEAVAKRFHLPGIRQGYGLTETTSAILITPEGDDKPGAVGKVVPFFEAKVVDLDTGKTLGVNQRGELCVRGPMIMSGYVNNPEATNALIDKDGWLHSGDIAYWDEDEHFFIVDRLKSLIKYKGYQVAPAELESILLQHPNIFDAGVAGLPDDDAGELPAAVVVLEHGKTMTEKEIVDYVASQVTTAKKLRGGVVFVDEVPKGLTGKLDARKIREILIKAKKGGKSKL

As to `COc1ccc(N=Nc2cc(C)c(N=Nc3ccc(S(=O)(=O)O)cc3)cc2OC)cc1`, the result in [1], in [2], in assay [3], in assay [4], in assay [5] and in assay [6] was inactive. Besides, the outcome in assay [7], in assay [8], in assay [9], in [10], in assay [12] and in assay [13] was inactive. Also, the Potency result in [11], in assay [14] and in [17] was “inactive” throughout. Also, the Potency in [15] is 19.3 µM (active); in assay [16] it was 44.8 µM (active).
For `NC(=O)NNC(N)=O`, the call in assay [2], in [3], in [4], in assay [5], in assay [6] and in assay [7] was inactive. For the same compound, the call in assay [8], in assay [9], in assay [10], in [12], in [13] and in assay [19] was inactive. Further, the Potency result in assay [11], in assay [14], in assay [18], in assay [15] and in assay [20] was “inactive” throughout.
Consider `COc1cc(C=O)ccc1OC(=O)C(C)C`, for which the compound was classed as inactive in assay [1], in assay [2], in assay [3], in assay [4], in [5] and in [6]. Further, the outcome in assay [7], in [8], in [9], in assay [10], in assay [12] and in assay [13] was inactive. Besides, the compound was classed as inactive in assay [19]. For the same compound, the Potency entry in assay [11], in assay [14], in [15], in assay [16] and in assay [20] was “inactive” each time.
Consider `COc1ccc(/C=N/NC(=O)c2ccncc2)cc1OC`, for which the compound was classed as inactive in assay [1], in assay [2], in [3], in assay [4], in [5] and in assay [6]. Further, the call in assay [7], in assay [8], in [9], in [10], in assay [12] and in assay [13] was inactive. For the same compound, in assay [19], the compound was called inactive. Moreover, the Potency entry in assay [11], in assay [14], in [18], in assay [16] and in [20] was “inactive” in each case.
Consider `O=C(O)c1ccccc1C(=O)OCc1ccccc1`, for which the compound was called inactive in assay [1], in [2], in [3], in [4], in assay [5] and in assay [6]. The call in assay [7], in assay [8], in [9], in assay [10], in [12] and in assay [13] was inactive. In assay [19], the compound was classed as inactive. In addition, the Potency result in [11], in assay [14], in assay [15], in [20] and in [17] was “inactive” in each case. Also, the Potency in assay [16] was 39.9 µM (active).
Turning to `CC(=O)OC(C)c1ccccc1` (centres undefined), the outcome in assay [1], in assay [2], in assay [3], in assay [4], in assay [5] and in assay [6] was inactive. The outcome in assay [7], in assay [8], in [9], in [10], in assay [12] and in assay [13] was inactive. For the same compound, the result in [19] was inactive. For the same compound, the Potency entry in assay [11], in assay [14], in [18], in [15], in assay [20] and in assay [17] was “inactive” in each case.
Consider `CCN(CC)C(=O)C1CN2CCc3cc(OC)c(OC)cc3C2CC1OC(C)=O` (centres undefined), for which the compound was classed as inactive in assay [1], in assay [2], in assay [3], in [4], in [5] and in [6]. In addition, the result in [7], in assay [8], in [9], in assay [10], in assay [12] and in [13] was inactive. Further, the call in assay [19] was inactive. Moreover, the Potency entry in assay [11], in [14], in assay [18], in [16] and in assay [20] was “inactive” in each case.
Consider `CC(C)CCC(=O)CCC(C)C`, for which the compound was called inactive in assay [1], in [2], in assay [3], in assay [4], in [5] and in [6]. Also, the compound was classed as inactive in [7], in [8], in assay [9], in [10], in assay [12] and in assay [13]. For the same compound, the call in [19] was inactive. Besides, the Potency result in [11], in assay [14], in assay [18], in assay [15] and in assay [20] was “inactive” each time.
